From PubChem BioAssay (NCI)
This is part of a sample that, as a whole, favours compounds with a hit. Of some 83,000 tested, about 20% had one in any assay.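 For each line, cells grew in 96-well plates with the test compound present at a single concentration for 48 hours.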 Calls of active or inactive are those of the source. Rule for the calls: active = growth percent below 10; inactive = the rest.

Experiments:
Experiment in all cases: NCI-60 one-dose screen, 48 h (100 = growth as untreated, 0 = no growth, -100 = all killed)
Conditions in all cases: 10 µM unless noted
DU-145 prostate = tested on: DU-145 prostate
K-562 leukemia = tested on: K-562 leukemia
MALME-3M melanoma = tested on: MALME-3M melanoma
MDA-MB-231 breast = tested on: MDA-MB-231 breast
RXF 393 renal = tested on: RXF 393 renal
SF-268 CNS = tested on: SF-268 CNS
SF-295 CNS = tested on: SF-295 CNS
SF-539 CNS = tested on: SF-539 CNS
UACC-257 melanoma = tested on: UACC-257 melanoma
M14 melanoma = tested on: M14 melanoma
HCT-15 colon = tested on: HCT-15 colon
HT29 colon = tested on: HT29 colon
SNB-75 CNS = tested on: SNB-75 CNS
SNB-19 CNS = tested on: SNB-19 CNS
U251 CNS = tested on: U251 CNS
PC-3 prostate = tested on: PC-3 prostate
SK-MEL-5 melanoma = tested on: SK-MEL-5 melanoma
UACC-62 melanoma = tested on: UACC-62 melanoma
LOX IMVI melanoma = tested on: LOX IMVI melanoma
SK-MEL-28 melanoma = tested on: SK-MEL-28 melanoma

Measured: growth

CCCCCCCCCCCCCCCCCCNC(=S)N/N=C/c1ccc(OC)c(OC)c1
inactive: DU-145 prostate 102% | K-562 leukemia 98.8% | MALME-3M melanoma 87.4% | MDA-MB-231 breast 92.7% | RXF 393 renal 110% | SF-268 CNS 98.7% | SF-295 CNS 95.7% | SF-539 CNS 93.6% | UACC-257 melanoma 100% | M14 melanoma 104% | HCT-15 colon 88.4% | HT29 colon 99.9% | SNB-75 CNS 88.2% | SNB-19 CNS 94% | U251 CNS 90.1% | PC-3 prostate 92.1% | SK-MEL-5 melanoma 95.3% | UACC-62 melanoma 86.1% | LOX IMVI melanoma 95.2% | SK-MEL-28 melanoma 100%

CCOC(=O)c1cnc2ccc(Br)cc2c1Nc1cccc(S(N)(=O)=O)c1
inactive: DU-145 prostate 103% | K-562 leukemia 90.7% | MALME-3M melanoma 101% | MDA-MB-231 breast 89.9% | RXF 393 renal 90.8% | SF-268 CNS 88.1% | SF-295 CNS 95.5% | SF-539 CNS 99% | UACC-257 melanoma 105% | M14 melanoma 110% | HCT-15 colon 90.8% | HT29 colon 107% | SNB-75 CNS 80.6% | SNB-19 CNS 88% | U251 CNS 91.9% | PC-3 prostate 94.5% | SK-MEL-5 melanoma 89.1% | UACC-62 melanoma 103% | LOX IMVI melanoma 101% | SK-MEL-28 melanoma 109%

COc1ccc2nc3ccccc3c(NCCNCCO)c2c1
inactive: K-562 leukemia 18.9% | HCT-15 colon 19.6%
active: DU-145 prostate -31.2% | MALME-3M melanoma -65.5% | MDA-MB-231 breast -18.9% | RXF 393 renal -63% | SF-268 CNS -27.9% | SF-295 CNS -18.4% | SF-539 CNS -11.1% | UACC-257 melanoma -50% | M14 melanoma -87.3% | HT29 colon -11.9% | SNB-75 CNS -53.2% | SNB-19 CNS 1.53% | U251 CNS 6.95% | PC-3 prostate 4.92% | SK-MEL-5 melanoma -32.9% | UACC-62 melanoma -70.2% | LOX IMVI melanoma -52.2% | SK-MEL-28 melanoma -70.4%

Cn1cc(-c2nnc(-c3cn(C)c4ncc(Br)cc34)s2)c2cc(Br)ccc21
inactive: DU-145 prostate 95.4% | K-562 leukemia 97.8% | MALME-3M melanoma 78.1% | MDA-MB-231 breast 67.2% | RXF 393 renal 118% | SF-268 CNS 90.9% | SF-295 CNS 103% | SF-539 CNS 81.5% | UACC-257 melanoma 92.5% | M14 melanoma 97% | HCT-15 colon 98.4% | HT29 colon 100% | SNB-75 CNS 64.3% | SNB-19 CNS 94.9% | U251 CNS 85.2% | PC-3 prostate 90.3% | SK-MEL-5 melanoma 93.1% | UACC-62 melanoma 86.7% | LOX IMVI melanoma 95.8% | SK-MEL-28 melanoma 95.9%

COc1cc(C)cc2oc3oc(=N)c(C(=O)c4ccccc4)cc3c(=O)c12
inactive: DU-145 prostate 111% | K-562 leukemia 97.5% | MALME-3M melanoma 91.8% | MDA-MB-231 breast 98.2% | RXF 393 renal 108% | SF-268 CNS 94.4% | SF-295 CNS 106% | SF-539 CNS 96.4% | UACC-257 melanoma 111% | M14 melanoma 99.7% | HCT-15 colon 103% | HT29 colon 108% | SNB-75 CNS 86.2% | SNB-19 CNS 99.4% | U251 CNS 107% | PC-3 prostate 103% | SK-MEL-5 melanoma 96.8% | UACC-62 melanoma 93.5% | LOX IMVI melanoma 95.6% | SK-MEL-28 melanoma 98%

NC(=S)Cc1ccccc1
active: LOX IMVI melanoma 0.449%
inactive: DU-145 prostate 104% | K-562 leukemia 97.1% | MALME-3M melanoma 92.7% | MDA-MB-231 breast 101% | RXF 393 renal 116% | SF-268 CNS 99.8% | SF-295 CNS 91.9% | SF-539 CNS 95.5% | UACC-257 melanoma 103% | M14 melanoma 98.6% | HCT-15 colon 97.3% | HT29 colon 101% | SNB-75 CNS 88% | SNB-19 CNS 98.2% | U251 CNS 100% | PC-3 prostate 102% | SK-MEL-5 melanoma 100% | UACC-62 melanoma 93.9% | SK-MEL-28 melanoma 105%

COc1cc(OC)c(/C=C/C(=O)c2c(N)cc(OC)cc2OC)c(OC)c1
inactive: DU-145 prostate 12.6% | K-562 leukemia 13.9% | MALME-3M melanoma 63.6% | MDA-MB-231 breast 41.2% | SF-268 CNS 42.6% | UACC-257 melanoma 49.4% | M14 melanoma 18.2% | HCT-15 colon 21.2% | SNB-75 CNS 23.5% | SNB-19 CNS 27.9% | U251 CNS 11.9% | PC-3 prostate 11.8% | SK-MEL-5 melanoma 17% | LOX IMVI melanoma 23.2% | SK-MEL-28 melanoma 61%
active: RXF 393 renal -46.1% | SF-295 CNS 4.26% | SF-539 CNS -6.02% | HT29 colon 3.5% | UACC-62 melanoma 9.68%

CC1(C)CC[C@]2(C(N)=O)CC[C@]3(C)C(=CC[C@@H]4[C@@]5(C)C/C(=C/c6cccnc6)C(=O)C(C)(C)[C@@H]5CC[C@]43C)[C@@H]2C1
active: DU-145 prostate -18% [100 µM] | K-562 leukemia 4.29% [100 µM] | MALME-3M melanoma -75.9% [100 µM] | MDA-MB-231 breast -45.2% [100 µM] | RXF 393 renal -63% [100 µM] | SF-268 CNS -5.09% [100 µM] | SF-295 CNS -53.9% [100 µM] | SF-539 CNS -61.5% [100 µM] | UACC-257 melanoma -54.7% [100 µM] | M14 melanoma -11.2% [100 µM] | HCT-15 colon -65.6% [100 µM] | HT29 colon -35.6% [100 µM] | SNB-75 CNS -17.6% [100 µM] | SNB-19 CNS -90.1% [100 µM] | U251 CNS -83.2% [100 µM] | PC-3 prostate -19.6% [100 µM] | SK-MEL-5 melanoma -100% [100 µM] | UACC-62 melanoma -70.5% [100 µM] | LOX IMVI melanoma -74.1% [100 µM] | SK-MEL-28 melanoma -59.7% [100 µM]
